Experimental data taken from the supplement of paper PMC8253809.

Each molecule was assayed on HGGX39 (paediatric high-grade glioma line) (assay: growth inhibition (% activity, log2 RLU normalised to DMSO / staurosporine); higher = more growth inhibition). Conditions: 33 µM.
Summary of the method: (§1)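 On Geltrex-coated 384-well plates, pHGG cell lines and H9-derived neural stem cells were grown with approved drugs pinned in at a single final concentration of about 33 μM, in triplicate, for 7 days at 37 °C, 5% CO2. Per-plate normalisation of log2-transformed CellTiter-Glo luminescence to % activity between solvent and positive control wells followed. Each growth-inhibition value is the median over the replicates.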

SMILES	growth inhibition [%]
C/C=C(\C)C(=O)N[C@@H](c1ccccc1)[C@@H](O)C(=O)O[C@H]1C[C@@]2(O)[C@@H](OC(=O)c3ccccc3)[C@@H]3[C@]4(OC(C)=O)CO[C@@H]4C[C@H](O)[C@@]3(C)C(=O)[C@H](OC(C)=O)C(=C1C)C2(C)C	33.6
CCOC(=O)c1cncn1[C@H](C)c1ccccc1	1.86
O=C(O[C@H]1C[C@H]2CC[C@@H](C1)[N+]21CCCC1)C(O)(c1ccccc1)c1ccccc1	-4.77
NCCc1c[nH]c2ccc(O)cc12	-2.22
CCC1(c2ccc(N)cc2)CCC(=O)NC1=O (centres undefined)	1.68
N.N.[Cl][Pt][Cl]	-0.146
C[N+]1(C)[C@@H]2C[C@@H](OC(=O)[C@H](CO)c3ccccc3)C[C@H]1[C@@H]1O[C@@H]12	2.27
CN1C2CC(O)CC1C1OC12 (centres undefined)	-1.67
C=CC[C@]1(O)CC[C@H]2[C@@H]3CCC4=CC(=O)CCC4=C3C=C[C@@]21C	1.7
CCC(COC(=O)c1cc(OC)c(OC)c(OC)c1)(c1ccccc1)N(C)C (centres undefined)	7.48
CCCCCCCCCCCCCCCC[n+]1ccccc1	59.6
CC[C@@H](C(N)=O)N1CCCC1=O	-1.17
Cc1cc(O)ccc1Cl	0.78
OC(c1ccccc1)(c1ccccc1)C1CCNCC1	-0.475
Cc1cccc(C)c1NC1=NCCCS1	-0.494
COc1ccc(C(=O)N2CCCC2=O)cc1	-0.804
N[C@@H]1C[C@H]1c1ccccc1.N[C@H]1C[C@@H]1c1ccccc1	5.28
COC(=O)C1=CCCN(C)C1	1.54
C=CCN.ClCC1CO1 (centres undefined)	2.03
O=P1(NCCCl)OCCCN1CCCl (centres undefined)	3.87
CN(C)C1C(=O)C(C(N)=O)=C(O)C2(O)C(=O)C3=C(O)c4c(O)cccc4C(C)(O)C3CC12 (centres undefined)	1.88

Each molecule was assayed on HGGX6 (H3.3 G34R paediatric high-grade glioma line) in the same assay as above. Conditions: 33 µM.
Summary of the method: as §1

SMILES	growth inhibition [%]
C[N+](C)(C)CCCCCCCCCC[N+](C)(C)C	2.4
CC(=O)O[C@H]1C[C@@H]2CC[C@@H]3[C@H](CC[C@@]4(C)[C@H]3C[C@H]([N+]3(C)CCCCC3)[C@@H]4OC(C)=O)[C@@]2(C)C[C@@H]1[N+]1(C)CCCCC1	1.2
CN(C)C(=O)Oc1ccc[n+](C)c1	0.761
CN1c2ccccc2C(NCCCCCCC(=O)O)c2ccc(Cl)cc2S1(=O)=O (centres undefined)	0.961
O=c1[nH]c2ccccc2n1CCCN1CCC(n2c(=O)[nH]c3cc(Cl)ccc32)CC1	1.12
C[N+]1(C)CCCC(OC(=O)C(O)(c2ccccc2)c2ccccc2)C1 (centres undefined)	-1.01
CNC1CC(N)C(O)C(OC2OC(CO)C(O)C3OC4(OC(C(N)CO)C(O)C(O)C4O)OC23)C1O (centres undefined)	1.68
CN1C(=O)CCS(=O)(=O)C1c1ccc(Cl)cc1 (centres undefined)	1.29
CN(C)C(=O)Oc1cccc([N+](C)(C)C)c1	-1.84
CCC1=C[C@H]2CN3CCc4c([nH]c5ccccc45)[C@](C(=O)OC)(C2)[C@H]13	-3.94
NCC(O)c1ccc(O)cc1 (centres undefined)	-2.95
CCCN1C[C@H](CSC)C[C@@H]2c3cccc4[nH]cc(c34)C[C@H]21	2.2
CN1C(=O)COc2c(C(=O)NC3CN4CCC3CC4)cc(Cl)cc21 (centres undefined)	3.19
Cn1c(CCCC(=O)O)nc2cc(N(CCCl)CCCl)ccc21	3.4
CC(=O)OC12COC1CC(O)C1(C)C(=O)C(O)C3=C(C)C(O)CC(O)(C(OC(=O)c4ccccc4)C21)C3(C)C (centres undefined)	6.8
CC(=O)OC1CN2CCC1CC2 (centres undefined)	-1.32
CC[C@@]1(O)C(=O)OCc2c1cc1n(c2=O)Cc2cc3ccccc3nc2-1	13.4
C/C=C(\C)C(=O)N[C@@H](c1ccccc1)[C@@H](O)C(=O)O[C@H]1C[C@@]2(O)[C@@H](OC(=O)c3ccccc3)[C@@H]3[C@]4(OC(C)=O)CO[C@@H]4C[C@H](O)[C@@]3(C)C(=O)[C@H](OC(C)=O)C(=C1C)C2(C)C	19.9
CCOC(=O)c1cncn1[C@H](C)c1ccccc1	2.36

SMILES	growth inhibition [%]
O=C(O[C@H]1C[C@H]2CC[C@@H](C1)[N+]21CCCC1)C(O)(c1ccccc1)c1ccccc1	-4.81
NCCc1c[nH]c2ccc(O)cc12	-1.35
CCC1(c2ccc(N)cc2)CCC(=O)NC1=O (centres undefined)	2.54
N.N.[Cl][Pt][Cl]	-3.02
C[N+]1(C)[C@@H]2C[C@@H](OC(=O)[C@H](CO)c3ccccc3)C[C@H]1[C@@H]1O[C@@H]12	2.07
CN1C2CC(O)CC1C1OC12 (centres undefined)	-0.472
C=CC[C@]1(O)CC[C@H]2[C@@H]3CCC4=CC(=O)CCC4=C3C=C[C@@]21C	1.91
CCC(COC(=O)c1cc(OC)c(OC)c(OC)c1)(c1ccccc1)N(C)C (centres undefined)	5.32
CCCCCCCCCCCCCCCC[n+]1ccccc1	35.8
CC[C@@H](C(N)=O)N1CCCC1=O	-3.23
Cc1cc(O)ccc1Cl	0.216
OC(c1ccccc1)(c1ccccc1)C1CCNCC1	0.616
Cc1cccc(C)c1NC1=NCCCS1	0.819
COc1ccc(C(=O)N2CCCC2=O)cc1	-0.258
N[C@@H]1C[C@H]1c1ccccc1.N[C@H]1C[C@@H]1c1ccccc1	2.4
COC(=O)C1=CCCN(C)C1	1.61
C=CCN.ClCC1CO1 (centres undefined)	-0.039
O=P1(NCCCl)OCCCN1CCCl (centres undefined)	-0.383
CN(C)C1C(=O)C(C(N)=O)=C(O)C2(O)C(=O)C3=C(O)c4c(O)cccc4C(C)(O)C3CC12 (centres undefined)	-0.661
